The supplement of paper PMC8699584
± gives the standard deviation of the averaged measurements.

Columns and labels:
Molm13 = assay: cell viability relative to DMSO control (bortezomib = 0%); higher = less growth inhibition; conditions: 10 nM; 72 h
Procedure, shortened: (§1)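 FLT3-ITD+ acute myeloid leukemia cells were dispensed onto a library of 679 approved and investigational compounds in 384-well plates, at 1000 cells per well in 50 µL and a single 10 nM dose, for 72 h. The screen was run in duplicate. Cell viability was read by CellTiter-Glo luminescence on an EnVision reader. Values were converted to percentages by per-plate linear regression between DMSO-treated cells (100%) and positive-control-treated cells (0%).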

Mv4-11 = assay: as above; conditions: 10 nM; 72 h
Procedure, shortened: as §1

## Nc1ccn([C@@H]2O[C@H](CO)[C@@H](O)C2(F)F)c(=O)n1 [Gemcitabine]
Molm13
  cell viability: -0.99 ± 5.6%
Mv4-11
  cell viability: -5.76 ± 18%

## FC(F)(F)c1ccc(CNc2ccc(Cc3c[nH]c4ncc(Cl)cc34)cn2)cc1
Molm13
  cell viability: 112.2 ± 0.43%
Mv4-11
  cell viability: 106 ± 19%

## Cc1[nH]c(/C=C2\C(=O)Nc3ccc(S(=O)(=O)N(C)c4cccc(Cl)c4)cc32)c(C)c1C(=O)N1CCN(C)CC1
Molm13
  cell viability: 104 ± 22%
Mv4-11
  cell viability: 107 ± 13%

## FC(F)c1nc2ccccc2n1-c1nc(N2CCOCC2)nc(N2CCOCC2)n1
Molm13
  cell viability: 117 ± 11%
Mv4-11
  cell viability: 122 ± 12%

## O=C(O)c1cc(O)c2c(c1)[C@@H]([C@H]1c3cc(C(=O)O)cc(O)c3C(=O)c3c(O[C@@H]4O[C@H](CO)[C@@H](O)[C@H](O)[C@H]4O)cccc31)c1cccc(O[C@@H]3O[C@H](CO)[C@@H](O)[C@H](O)[C@H]3O)c1C2=O [Sennoside B]
Molm13
  cell viability: 101 ± 12%
Mv4-11
  cell viability: 91.4 ± 16%

## CCn1c(N)c(C(=O)NC)c(=O)c2ccc(C#CC(C)(O)COC)nc21 (centres undefined)
Molm13
  cell viability: 110 ± 4.6%
Mv4-11
  cell viability: 115 ± 8.3%

## CCN(CC)CCNC(=O)c1c(C)[nH]c(/C=C2\C(=O)Nc3ccc(F)cc32)c1C [Sunitinib Malate]
Molm13
  cell viability: 83.1 ± 1.1%
Mv4-11
  cell viability: 97.8 ± 4.2%

## COC(=O)c1c2c(c3ccccc3c1O)OC(C)(C)C=C2 [Mollugin]
Molm13
  cell viability: 98 ± 1.6%
Mv4-11
  cell viability: 100 ± 7.8%

## CN1C/C=C/CCOc2cccc(c2)-c2ccnc(n2)Nc2cccc(c2)C1
Molm13
  cell viability: 86.77 ± 0.29%
Mv4-11
  cell viability: 102 ± 22%

## N#Cc1cccc(-c2c[nH]c3ncnc(N4CCOCC4)c23)c1
Molm13
  cell viability: 109 ± 23%
Mv4-11
  cell viability: 100 ± 8.2%

## COc1c(C)c(C(=O)c2ccc(N)c(C(=O)O)c2)n2ccccc12
Molm13
  cell viability: 107 ± 23%
Mv4-11
  cell viability: 114 ± 7.3%

## Nc1nc(N)c2nc(-c3cccc(O)c3)c(-c3cccc(O)c3)nc2n1
Molm13
  cell viability: 96.7 ± 5%
Mv4-11
  cell viability: 120 ± 11%
